# Experimental data: PubChem BioAssay
# Records with an inconclusive call do not appear. Activity calls are given as the source filed them.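 Rule for the calls, unless noted: active = normalized viability below 100% at a tested concentration; inactive = the rest.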
# Legend:
# [1] = growth inhibition of DIPG glioma cells, dose response, cell-based, SU-DIPG-XVII, MIPE5.0, CellTiter-Glo, qHTS (AID 1347060; cut-off not given, nearly all actives have AC50 up to about 26 µM;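 for AC50: cells exposed to compound for 48 hours before viability readout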); conditions: SU-DIPG-XVII viability, CellTiter-Glo ATP luminescence
# [2] = growth inhibition of DIPG glioma cells, dose response, cell-based, SU-DIPG-XIII, MIPE4.0, CellTiter-Glo, qHTS (AID 1347061; cut-off not given, nearly all actives have AC50 up to about 37 µM;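 note: cells exposed to compound for 48 hours before readout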); conditions: SU-DIPG-XIII viability, CellTiter-Glo ATP luminescence
# [3] = growth inhibition of DIPG glioma cells, dose response, cell-based, JHH-DIPG-1, MIPE4.0, CellTiter-Glo, qHTS (AID 1347062; cut-off not given, nearly all actives have AC50 up to about 27 µM;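 for AC50: cells exposed to compound for two days before readout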); conditions: JHH-DIPG-1 viability, CellTiter-Glo ATP luminescence
# [4] = growth inhibition of DIPG glioma cells, dose response, cell-based, SU-DIPG-IV, MIPE4.0, CellTiter-Glo, qHTS (AID 1347063; cut-off not given, nearly all actives have AC50 up to about 30 µM;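 note: compound exposure lasted 48 hours before the viability readout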); conditions: SU-DIPG-IV viability, CellTiter-Glo ATP luminescence
# [5] = growth inhibition of DIPG glioma cells, dose response, cell-based, SU-DIPG-XIII, MIPE5.0, CellTiter-Glo, qHTS (AID 1347064; cut-off not given, nearly all actives have AC50 up to about 23 µM;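 for AC50: cells exposed to compound for 48 hours before the viability read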); conditions: SU-DIPG-XIII viability, CellTiter-Glo ATP luminescence
# [6] = viability loss in pontine glioma line – cell-based, SU-DIPG-XXV, MIPE5.0, CellTiter-Glo, qHTS, dose response (AID 1347065; cut-off not given, nearly all actives have AC50 up to about 26 µM;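 note: cells exposed to compound for 48 hours before ATP readout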); conditions: CellTiter-Glo ATP luminescence
# [7] = JHH-DIPG-1 glioma cell viability, MIPE5.0 library, CellTiter-Glo luminescence, qHTS (AID 1347067; cut-off not given, nearly all actives have AC50 up to about 26 µM;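 note: cells exposed to compound for 48 hours before readout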); conditions: JHH-DIPG-1 glioma viability, CellTiter-Glo ATP luminescence
# [8] = SU-DIPG-XXV glioma cell viability, MIPE5.0 library, qHTS (AID 1347068; cut-off not given, nearly all actives have IC50 up to about 30 µM)
# [9] = modifiers of HSF1 nuclear foci, imaging, Selleck Cancer Library (AID 1347162; in the data active = plate-normalised HSF1 focus index below about 0.46); conditions: human cells, at 10 µM; SSMD: measured here: HSF1 foci SSMD mean; cell count: measured here: cell number; plate-normalised HSF1 focus index: stronger effect = lower value
# [10] = SU-DIPG-VI glioma cell viability, MIPE4.0 library, CellTiter-Glo luminescence, qHTS (AID 1347066; cut-off not given, nearly all actives have AC50 up to about 30 µM;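 note: cells exposed to compound for 48 hours before readout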); conditions: CellTiter-Glo ATP luminescence
# [11] = sensitizers of A549 cells to miR-34 induction, primary screen, imaging, A549 dox-inducible miR-34, nuclei and caspase counts (AID 1347080;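 active = compounds whose cell count with miR-34 switched on is under 0.7 times the count with it off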); conditions: A549 miR-34 inducible, Hoechst nuclei count, 48 h
# [12] = survival rescue of mitochondrial mutant cells in low glucose, primary screen, MELAS cybrids, Rieske KO mouse fibroblasts, CellTiter-Glo (AID 1508586;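 active = mean z-score across replicates of 1.96 or higher in either the MELAS or the Rieske mutant cell line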;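 note: z relative to plate mean and SD of compound and empty wells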)
# [13] = ovarian cancer cell viability with rucaparib, profiling panel, oncology-focused library, rucaparib conditional (AID 1508598); conditions: patient-derived ovarian cancer cells, CellTiter-Glo viability, 144 h, stronger effect = lower value
# [14] = stronger effect = lower value, cell number ratio, induced over uninduced
# [15] = measured here: relative caspase fold change +Dox/-Dox
# [16] = measured here: total cells with miR-34 induction, stronger effect = lower value
# [17] = measured here: total cells without miR-34 induction
# [18] = MELAS cybrid survival, CellTiter-Glo 48 h, stronger effect = higher value
# [19] = Rieske KO mouse fibroblast survival, CellTiter-Glo 72 h
smiles,measurement,setting,value
COc1cc2c(cc1OC)CN(CCc1ccc(NC(=O)c3cccc4c(=O)c5cccc(OC)c5[nH]c34)cc1)CC2,outcome,[1],inactive
same,AC50,[2],8330 nM (active)
same,outcome,[3],inactive
same,outcome,[4],inactive
same,outcome,[5],inactive
same,outcome,[6],inactive
same,outcome,[7],inactive
same,outcome,[8],inactive
same,SSMD,[9],4.27
same,cell count,[9],6980
same,plate-normalised HSF1 focus index,[9],1.26 (inactive)
O=C1NC(=O)/C(=C\c2ccc(-c3ccc(F)cc3)o2)S1,outcome,[1],inactive
same,outcome,[2],inactive
same,outcome,[3],inactive
same,outcome,[4],inactive
same,outcome,[5],inactive
same,outcome,[10],inactive
same,outcome,[8],inactive
CC(C)(C)c1[nH]cnc1/C=c1\[nH]c(=O)/c(=C/c2ccccc2)[nH]c1=O,AC50,[1],37.2 nM (active)
same,AC50,[2],42900 nM (active)
same,AC50,[3],340 nM (active)
same,AC50,[4],42900 nM (active)
same,AC50,[5],166 nM (active)
same,AC50,[6],46.8 nM (active)
same,AC50,[7],52.5 nM (active)
same,SSMD,[9],2.69
same,cell count,[9],7220
same,plate-normalised HSF1 focus index,[9],1.17 (inactive)
CC(C)Oc1cc(Nc2nc(N[C@@H](C)c3ccc(F)cn3)ncc2Cl)[nH]n1,AC50,[1],1050 nM (active)
same,AC50,[2],11800 nM (active)
same,AC50,[3],10500 nM (active)
same,AC50,[4],6620 nM (active)
same,AC50,[5],1180 nM (active)
same,AC50,[6],742 nM (active)
same,AC50,[7],5900 nM (active)
same,SSMD,[9],-0.66
same,cell count,[9],6860
same,plate-normalised HSF1 focus index,[9],0.979 (inactive)
Cn1c(=O)n(-c2ccc(C(C)(C)C#N)cc2)c2c3cc(-c4cnc5ccccc5c4)ccc3ncc21,AC50,[1],481 nM (active)
same,AC50,[2],2640 nM (active)
same,AC50,[3],4180 nM (active)
same,AC50,[4],23.5 nM (active)
same,AC50,[5],855 nM (active)
same,AC50,[6],135 nM (active)
same,AC50,[7],855 nM (active)
same,SSMD,[9],-0.518
same,cell count,[9],7130
same,plate-normalised HSF1 focus index,[9],0.984 (inactive)
COc1nccc(-c2c(-c3ccc(F)cc3)ncn2C2CCNCC2)n1,outcome,[1],inactive
same,outcome,[2],inactive
same,outcome,[3],inactive
same,outcome,[4],inactive
same,outcome,[5],inactive
same,outcome,[6],inactive
same,outcome,[7],inactive
same,outcome,[8],inactive
COc1ccc2c3n(c(=NC(=O)c4cccnc4)nc2c1OC)CCN3,AC50,[1],1050 nM (active)
same,AC50,[2],13200 nM (active)
same,AC50,[3],8330 nM (active)
same,AC50,[4],1050 nM (active)
same,AC50,[5],742 nM (active)
same,AC50,[6],590 nM (active)
same,outcome,[8],inactive
same,SSMD,[9],-0.125
same,cell count,[9],7610
same,plate-normalised HSF1 focus index,[9],0.991 (inactive)
Nc1cccc2c1CN([C@H]1CCC(=O)NC1=O)C2=O,outcome,[1],inactive
same,outcome,[2],inactive
same,outcome,[3],inactive
same,outcome,[4],inactive
same,outcome,[5],inactive
same,outcome,[7],inactive
same,outcome,[8],inactive
CS(=O)(=O)c1ccc(-c2cnc(N)c(C(=O)Nc3ccccc3)n2)cc1,outcome,[1],inactive
same,outcome,[2],inactive
same,outcome,[3],inactive
same,outcome,[4],inactive
same,outcome,[5],inactive
same,outcome,[10],inactive
same,outcome,[7],inactive
same,outcome,[8],inactive
same,fold change,[11]; [14],1.01 (inactive)
same,fold change,[11]; [15],0.481
same,cell count,[11]; [16],4300
same,cell count,[11]; [17],4270
same,z-score,[12]; [18],-0.286 (inactive)
same,z-score,[12]; [19],0.758
c1ccc(-c2nn3c(c2-c2ccnc4cc(OCCN5CCOCC5)ccc24)CCC3)nc1,outcome,[1],inactive
same,outcome,[2],inactive
same,outcome,[3],inactive
same,outcome,[4],inactive
same,outcome,[5],inactive
same,outcome,[10],inactive
same,outcome,[7],inactive
same,SSMD,[9],2.44
same,cell count,[9],6520
same,plate-normalised HSF1 focus index,[9],1.13 (inactive)
CCCCCCCCCC(=O)N[C@@H](Cc1c[nH]c2ccccc12)C(=O)N[C@H](CC(N)=O)C(=O)N[C@@H](CC(=O)O)C(=O)N[C@@H]1C(=O)NCC(=O)N[C@@H](CCCN)C(=O)N[C@@H](CC(=O)O)C(=O)N[C@H](C)C(=O)N[C@@H](CC(=O)O)C(=O)NCC(=O)N[C@H](CO)C(=O)N[C@@H]([C@@H](C)CC(=O)O)C(=O)N[C@@H](CC(=O)c2ccccc2N)C(=O)O[C@@H]1C,outcome,[1],inactive
same,outcome,[2],inactive
same,outcome,[3],inactive
same,outcome,[4],inactive
same,outcome,[5],inactive
same,outcome,[10],inactive
same,outcome,[7],inactive
COc1c(C)cnc(Cn2cnc3c(Cl)nc(N)nc32)c1C,AC50,[1],525 nM (active)
same,AC50,[2],1180 nM (active)
same,AC50,[3],187 nM (active)
same,AC50,[4],332 nM (active)
same,AC50,[5],1050 nM (active)
same,AC50,[6],742 nM (active)
same,AC50,[7],1050 nM (active)
same,fold change,[11]; [14],0.993 (inactive)
same,fold change,[11]; [15],1.45
same,cell count,[11]; [16],1950
same,cell count,[11]; [17],1960
same,SSMD,[9],4.45
same,cell count,[9],7350
same,plate-normalised HSF1 focus index,[9],1.16 (inactive)
same,z-score,[12]; [18],2.83 (active)
same,z-score,[12]; [19],0.0158
same,viability,"[13]; at 0.000305 µM, OCI-C5x cells, with rucaparib 10 µM, 100% = cells with rucaparib alone",115% (inactive)
same,viability,"[13]; at 0.000305 µM, OCI-C5x cells, without rucaparib",104% (inactive)
same,viability,"[13]; at 0.000305 µM, OCI-P5x cells, with rucaparib 20 µM, 100% = cells with rucaparib alone",111% (inactive)
same,viability,"[13]; at 0.000305 µM, OCI-P5x cells, without rucaparib",99.7% (active)
same,viability,"[13]; at 0.00122 µM, OCI-C5x cells, with rucaparib 10 µM, 100% = cells with rucaparib alone",122% (inactive)
same,viability,"[13]; at 0.00122 µM, OCI-C5x cells, without rucaparib",111% (inactive)
same,viability,"[13]; at 0.00122 µM, OCI-P5x cells, with rucaparib 20 µM, 100% = cells with rucaparib alone",116% (inactive)
same,viability,"[13]; at 0.00122 µM, OCI-P5x cells, without rucaparib",110% (inactive)
same,viability,"[13]; at 0.00488 µM, OCI-C5x cells, with rucaparib 10 µM, 100% = cells with rucaparib alone",123% (inactive)
same,viability,"[13]; at 0.00488 µM, OCI-C5x cells, without rucaparib",82.7% (active)
same,viability,"[13]; at 0.00488 µM, OCI-P5x cells, with rucaparib 20 µM, 100% = cells with rucaparib alone",122% (inactive)
same,viability,"[13]; at 0.00488 µM, OCI-P5x cells, without rucaparib",118% (inactive)
same,viability,"[13]; at 0.0195 µM, OCI-C5x cells, with rucaparib 10 µM, 100% = cells with rucaparib alone",125% (inactive)
same,viability,"[13]; at 0.0195 µM, OCI-C5x cells, without rucaparib",111% (inactive)
same,viability,"[13]; at 0.0195 µM, OCI-P5x cells, with rucaparib 20 µM, 100% = cells with rucaparib alone",128% (inactive)
same,viability,"[13]; at 0.0195 µM, OCI-P5x cells, without rucaparib",121% (inactive)
same,viability,"[13]; at 0.0781 µM, OCI-C5x cells, with rucaparib 10 µM, 100% = cells with rucaparib alone",133% (inactive)
same,viability,"[13]; at 0.0781 µM, OCI-C5x cells, without rucaparib",137% (inactive)
same,viability,"[13]; at 0.0781 µM, OCI-P5x cells, with rucaparib 20 µM, 100% = cells with rucaparib alone",33.6% (active)
same,viability,"[13]; at 0.0781 µM, OCI-P5x cells, without rucaparib",68.7% (active)
same,viability,"[13]; at 0.313 µM, OCI-C5x cells, with rucaparib 10 µM, 100% = cells with rucaparib alone",98.4% (active)
same,viability,"[13]; at 0.313 µM, OCI-C5x cells, without rucaparib",127% (inactive)
same,viability,"[13]; at 0.313 µM, OCI-P5x cells, with rucaparib 20 µM, 100% = cells with rucaparib alone",20.3% (active)
same,viability,"[13]; at 0.313 µM, OCI-P5x cells, without rucaparib",9.78% (active)
same,viability,"[13]; at 1.25 µM, OCI-C5x cells, with rucaparib 10 µM, 100% = cells with rucaparib alone",12.2% (active)
same,viability,"[13]; at 1.25 µM, OCI-C5x cells, without rucaparib",15.4% (active)
same,viability,"[13]; at 1.25 µM, OCI-P5x cells, with rucaparib 20 µM, 100% = cells with rucaparib alone",9% (active)
same,viability,"[13]; at 1.25 µM, OCI-P5x cells, without rucaparib",7.18% (active)
same,viability,"[13]; at 5 µM, OCI-C5x cells, with rucaparib 10 µM, 100% = cells with rucaparib alone",11.2% (active)
same,viability,"[13]; at 5 µM, OCI-C5x cells, without rucaparib",10.3% (active)
same,viability,"[13]; at 5 µM, OCI-P5x cells, with rucaparib 20 µM, 100% = cells with rucaparib alone",9.01% (active)
same,viability,"[13]; at 5 µM, OCI-P5x cells, without rucaparib",6.09% (active)
